The text below walks through data of PubChem BioAssay (EPA / NIEHS).

Read-out in assay [1]: TIMP metallopeptidase inhibitor 1 (TIMP1), TIMP1 (gene 7076)
The assay is described as follows: BSK_hDFCGF_TIMP1: BioMAP Diversity Plus: hDFCGF Assay for TIMP metallopeptidase inhibitor 1 (TIMP1) Biomarker Activity (AID 2283062). To be noted: primary human foreskin fibroblasts; actives raise or lower the signal. The method in brief:
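Primary human foreskin fibroblasts in the hDFCGF system were dosed with compound for 24 h, then TIMP-1 was measured by ELISA. Activity was fitted bidirectionally relative to DMSO control; parallel SRB staining assessed cytotoxicity.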

Read-out in assay [2]: Monokine induced gamma interferon (MIG), CXCL9 (gene 4283)
The assay is described as follows: BSK_hDFCGF_MIG: BioMAP Diversity Plus: hDFCGF Assay for Monokine induced gamma interferon (MIG) Biomarker Activity (AID 2283063). The note with it: primary human foreskin fibroblasts; actives raise or lower the signal. Summed up: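 ELISA read-out of MIG from primary human dermal fibroblasts 24 h post-dosing. Gain or loss of signal fitted bidirectionally, DMSO as baseline.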

Read-out in assay [3]: Matrix Metallopeptidase 1 (MMP1), MMP1 (gene 4312)
Briefly: BSK_hDFCGF_MMP1: BioMAP Diversity Plus: hDFCGF Assay for Matrix Metallopeptidase 1 (MMP1) Biomarker Activity (AID 2283064). To be noted: primary human foreskin fibroblasts; actives raise or lower the signal. Summed up: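 hDFCGF primary fibroblasts (human foreskin); chemical added; 24 h; MMP1 by ELISA; bidirectional fit vs DMSO.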

Read-out in assay [4]: Vascular cell adhesion molecule 1 (VCAM1), VCAM1 (gene 7412)
Briefly: BSK_hDFCGF_VCAM1: BioMAP Diversity Plus: hDFCGF Assay for Vascular cell adhesion molecule 1 (VCAM1) Biomarker Activity (AID 2283065).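 On AC50: VCAM-1 protein level quantified by ELISA after 24 h chemical exposure.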 The note with it: primary human foreskin fibroblasts; actives raise or lower the signal. Summed up:
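Primary human foreskin fibroblasts (hDFCGF system) were dosed with chemical and VCAM-1 was measured by ELISA 24 h later. Bidirectional curve fitting used DMSO as negative control and activity baseline.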

Read-out in assay [5]: Plasminogen activator inhibitor-1 (PAI1), SERPINE1 (gene 5054)
Briefly: BSK_hDFCGF_PAI1: BioMAP Diversity Plus: hDFCGF Assay for Plasminogen activator inhibitor-1 (PAI1) Biomarker Activity (AID 2283066). The note with it: primary human foreskin fibroblasts; actives raise or lower the signal. Summed up:
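Primary dermal fibroblasts (human foreskin), hDFCGF system; compound 24 h; PAI-1 by ELISA; bidirectional fit vs DMSO control.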

Read-out in assay [6]: Intercellular Adhesion Molecule 1 (ICAM1), ICAM1 (gene 3383)
The assay is described as follows: BSK_KF3CT_ICAM1: BioMAP Diversity Plus: KF3CT Assay for Intercellular Adhesion Molecule 1 (ICAM1) Biomarker Activity (AID 2283067). To be noted: primary human keratinocytes with fibroblasts; actives raise or lower the signal. Summed up: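 Human keratinocyte plus foreskin fibroblast primary co-culture was exposed to chemical for 24 h. ICAM-1 was then quantified by ELISA, and the data were fit bidirectionally against DMSO as the negative control and baseline.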

Read-out in assay [7]: Interferon-gamma inducible Protein 10 (IP10), CXCL10 (gene 3627)
The assay is described as follows: BSK_KF3CT_IP10: BioMAP Diversity Plus: KF3CT Assay for Interferon-gamma inducible Protein 10 (IP10) Biomarker Activity (AID 2283068). The note with it: primary human keratinocytes with fibroblasts; actives raise or lower the signal. Summed up: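 Human keratinocyte plus foreskin fibroblast primary co-culture exposed to test chemical for 24 h; IP-10 measured by ELISA. Concentration-response fitted bidirectionally against DMSO control as baseline.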

Assay [8] is described as follows: BSK_KF3CT_SRB: Viability Assessment in the BioMAP Diversity Plus: KF3CT Assay (AID 2283069).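 Further: total protein by sulforhodamine B staining as a cytotoxicity measure; read 24 h after compound addition; fitted for both signal gain and loss against DMSO baseline.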 To be noted: primary human keratinocytes with fibroblasts. The method in brief:
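Keratinocytes co-cultured with foreskin fibroblasts (human primary); chemical added, 24 h; fix 10% TCA, stain 0.1% SRB, A560. Bidirectional fit vs DMSO.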

Read-out in assay [9]: Interleukin-1 alpha (IL1a), IL1A (gene 3552)
The assay is described as follows: BSK_KF3CT_IL1a: BioMAP Diversity Plus: KF3CT Assay for Interleukin-1 alpha (IL1a) Biomarker Activity (AID 2283070). To be noted: primary human keratinocytes with fibroblasts; actives raise or lower the signal. The method in brief: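 Chemicals were dosed onto co-cultured human keratinocytes and foreskin fibroblasts, IL-1a was quantified by ELISA at 24 h, and activity was fitted in both directions relative to DMSO controls.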

Read-out in assay [10]: TIMP metallopeptidase inhibitor 2 (TIMP2), TIMP2 (gene 7077)
Briefly: BSK_KF3CT_TIMP2: BioMAP Diversity Plus: KF3CT Assay for TIMP metallopeptidase inhibitor 2 (TIMP2) Biomarker Activity (AID 2283071). The note with it: primary human keratinocytes with fibroblasts; actives raise or lower the signal. The method in brief: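 Cells: human keratinocytes co-cultured with foreskin fibroblasts. Treat with chemical, 24 h. Measure TIMP-2 by ELISA; fit curves bidirectionally vs DMSO baseline.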

Read-out in assay [11]: Transforming growth factor beta 1 (TGFb1), TGFB1 (gene 7040)
Briefly: BSK_KF3CT_TGFb1: BioMAP Diversity Plus: KF3CT Assay for Transforming growth factor beta 1 (TGFb1) Biomarker Activity (AID 2283072). The note with it: primary human keratinocytes with fibroblasts; actives raise or lower the signal. The method in brief: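 Primary human skin cells (keratinocytes, foreskin fibroblasts) were co-cultured, exposed to test chemical and sampled at 24 h. TGF-b1 levels were measured by ELISA and fitted bidirectionally relative to DMSO.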

Read-out in assay [12]: C-C motif chemokine 2 (Homo sapiens) (UniProt P13500)
Briefly: BSK_KF3CT_MCP1: BioMAP Diversity Plus: KF3CT Assay for Monocyte Chemoattractant Protein 1 (MCP1/CCL2) Biomarker Activity (AID 2283073). The note with it: primary human keratinocytes with fibroblasts; actives raise or lower the signal. Summed up:
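Human keratinocyte plus foreskin fibroblast primary co-culture exposed to chemical for 24 h. MCP-1 levels measured by ELISA. Bidirectional curve fitting relative to DMSO negative control as baseline.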

Read-out in assay [13]: Matrix Metallopeptidase 9 (MMP9), MMP9 (gene 4318)
The assay is described as follows: BSK_KF3CT_MMP9: BioMAP Diversity Plus: KF3CT Assay for Matrix Metallopeptidase 9 (MMP9) Biomarker Activity (AID 2283074).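 On AC50: MMP9 protein level quantified by ELISA in the co-culture.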 To be noted: primary human keratinocytes with fibroblasts; actives raise or lower the signal. The method in brief:
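Human keratinocyte/foreskin fibroblast co-culture; compound added; 24 h; MMP-9 by ELISA; bidirectional fit vs DMSO baseline.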

Read-out in assay [14]: urokinase plasminogen activator (uPA), PLAU (gene 5328)
The assay is described as follows: BSK_KF3CT_uPA: BioMAP Diversity Plus: KF3CT Assay for urokinase plasminogen activator (uPA) Biomarker Activity (AID 2283075). The note with it: primary human keratinocytes with fibroblasts; actives raise or lower the signal. The method in brief:
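ELISA readout of uPA, analyzed for signal gain or loss relative to DMSO, from a human primary keratinocyte–foreskin fibroblast co-culture measured 24 h after chemical treatment.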

Read-out in the next assay: CD40, CD40 (gene 958)
The assay is described as follows: BSK_LPS_CD40: BioMAP Diversity Plus: LPS Assay for CD40 Biomarker Activity (AID 2283076). To be noted: primary human HUVEC with PBMC; actives raise or lower the signal. Summed up: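 Primary human umbilical vein endothelial cells co-cultured with peripheral blood mononuclear cells, LPS-stimulated, were dosed with chemical and read 24 h later. CD40 levels were measured by ELISA and fitted bidirectionally against DMSO as negative control and baseline.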

Read-out in assay [15]: E-selectin (Homo sapiens) (UniProt P16581)
Briefly: BSK_LPS_Eselectin: BioMAP Diversity Plus: LPS Assay for Eselectin Biomarker Activity (AID 2283077). The note with it: primary human HUVEC with PBMC; actives raise or lower the signal. The method in brief: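 Human umbilical vein endothelial cells co-cultured with peripheral blood mononuclear cells under LPS stimulation; E-selectin measured by ELISA 24 h after chemical dosing. Activity fitted bidirectionally against DMSO as negative control and baseline.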

Read-out in assay [16]: Interleukin-8 (IL8), CXCL8 (gene 3576)
Briefly: BSK_LPS_IL8: BioMAP Diversity Plus: LPS Assay for Interleukin-8 (IL8) Biomarker Activity (AID 2283078). To be noted: primary human HUVEC with PBMC; actives raise or lower the signal. Summed up: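 Human umbilical vein endothelial cells co-cultured with PBMC were stimulated with LPS; IL-8 levels were measured by ELISA 24 h after chemical dosing. Activity was fitted bidirectionally against DMSO as negative control and baseline.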

Assay [17] in a line: BSK_LPS_SRB: Viability Assessment in the BioMAP Diversity Plus: LPS Assay (AID 2283079).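 Further: total protein by sulforhodamine B absorbance as a cytotoxicity measure; measured one day after compound addition; fitted in both directions against DMSO so loss or gain of signal counts.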 The note with it: primary human HUVEC with PBMC. Summed up: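 Human umbilical vein endothelial cells co-cultured with PBMC (LPS system) were dosed for 24 h. Total protein was stained with 0.1% sulforhodamine B after 10% TCA fixation, read at 560 nm, and fitted bidirectionally against DMSO baseline.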

Read-out in assay [18]: Interleukin-1 alpha (IL1a), IL1A (gene 3552)
Briefly: BSK_LPS_IL1a: BioMAP Diversity Plus: LPS Assay for Interleukin-1 alpha (IL1a) Biomarker Activity (AID 2283080). To be noted: primary human HUVEC with PBMC; actives raise or lower the signal. The method in brief: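 Human umbilical vein endothelial cells co-cultured with peripheral blood mononuclear cells were LPS-stimulated and exposed to test chemicals for 24 h. IL-1 alpha was quantified by ELISA, with bidirectional curve fitting against DMSO as the negative control and baseline.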

Read-out in assay [19]: Monocyte Chemoattractant Protein-1 (MCP1), CCL2 (gene 6347)
The assay is described as follows: BSK_LPS_MCP1: BioMAP Diversity Plus: LPS Assay for Monocyte Chemoattractant Protein-1 (MCP1) Biomarker Activity (AID 2283081).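 On AC50: co-culture stimulated with LPS; secreted MCP-1 protein quantified by ELISA in culture supernatant.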 To be noted: primary human HUVEC with PBMC; actives raise or lower the signal. Summed up:
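HUVEC plus PBMC co-culture (human primary cells, LPS system) exposed to test chemical for 24 h; MCP-1 measured by ELISA. Bidirectional curve fitting against DMSO baseline; parallel SRB total-protein staining flags overt cytotoxicity.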

Activity calls are given as the source filed them. How the source made its calls: active means hit-call score of the fitted dose curve at least 0.9, where 1 is the maximum; inactive means score below 0.9.

Chain of E-selectin (Homo sapiens) (P16581 whole entry, looked up): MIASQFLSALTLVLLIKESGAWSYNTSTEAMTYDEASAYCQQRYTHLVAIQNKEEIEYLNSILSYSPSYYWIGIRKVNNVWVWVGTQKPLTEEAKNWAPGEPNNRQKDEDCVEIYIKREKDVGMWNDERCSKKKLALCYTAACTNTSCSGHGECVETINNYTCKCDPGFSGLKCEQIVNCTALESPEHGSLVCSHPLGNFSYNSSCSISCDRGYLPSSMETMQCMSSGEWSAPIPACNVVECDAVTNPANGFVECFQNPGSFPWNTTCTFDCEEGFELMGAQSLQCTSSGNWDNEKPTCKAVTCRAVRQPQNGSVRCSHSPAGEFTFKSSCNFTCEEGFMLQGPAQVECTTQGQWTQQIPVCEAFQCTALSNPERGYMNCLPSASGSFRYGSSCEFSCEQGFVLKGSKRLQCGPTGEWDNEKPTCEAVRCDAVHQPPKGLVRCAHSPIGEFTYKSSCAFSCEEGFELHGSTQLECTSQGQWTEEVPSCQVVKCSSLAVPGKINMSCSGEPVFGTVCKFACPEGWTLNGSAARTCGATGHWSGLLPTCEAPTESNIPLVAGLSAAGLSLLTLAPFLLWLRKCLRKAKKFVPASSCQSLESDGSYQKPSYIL

Take `CC(C)CCCCCCCOC(=O)CCCCC(=O)OCCCCCCCC(C)C`: the result in assay [1], in [2], in [3], in assay [4], in assay [5] and in assay [6] was inactive. Also, the outcome in [7], in [8], in assay [9], in [10], in assay [11] and in assay [12] was inactive. For the same compound, the outcome in assay [13] was “inactive”; in assay [14], “inactive”; with CD40, CD40 (gene 958), “inactive”; in assay [15], “inactive”; in assay [16], “inactive”; in assay [17] it was “inactive”. For the same compound, the outcome in [18] and in assay [19] was inactive.
`Nc1nc2ncc(CNc3ccc(C(=O)N[C@@H](CCC(=O)O)C(=O)O)cc3)nc2c(=O)[nH]1`: the result in assay [1], in [2], in assay [3], in [4], in assay [5] and in assay [6] was inactive. Also, the outcome in assay [7], in [8], in assay [9], in assay [10], in assay [11] and in [12] was inactive. Moreover, the outcome is “inactive” in [13]; “inactive” in assay [14]; “inactive” with CD40, CD40 (gene 958); “inactive” in assay [15]; “inactive” in [16]; “inactive” in assay [17]. In addition, the outcome in assay [18] and in assay [19] was inactive.
Consider `C1=CCCC=CCCC=CCC1`, for which the outcome in [1], in [2], in [3], in assay [4], in assay [5] and in assay [6] was inactive. Further, the outcome in assay [7], in [8], in [9], in assay [10], in assay [11] and in assay [12] was inactive. The outcome in assay [13] was “inactive”; in assay [14] it was “inactive”; in the assay with CD40, CD40 (gene 958) it was “inactive”; in assay [15] it was “inactive”; in assay [16], “inactive”; in assay [17], “inactive”. Moreover, the result in [18] and in assay [19] was inactive.
For the compound `CCOC(=O)c1ccc(C2CCC(NC[C@H](O)COc3ccc(O)c(NS(C)(=O)=O)c3)CC2)cc1` (stereo not given in full), the AC50 was 13.4 µM (active) in assay [1]; 24.7 µM (active) in assay [2]; 15.7 µM (active) in assay [3]; 8.27 µM (active) in [4]; 8.8 µM (active) in assay [5]; 18.7 µM (active) in assay [11]. Moreover, the AC50 in assay [13] is 27.2 µM (active); in assay [16] it was 30.9 µM (active); in assay [17], 26.1 µM (active); in assay [18], 29.9 µM (active); in assay [19] it was 34.1 µM (active). Besides, the outcome in assay [6], in [7], in [8], in assay [9], in assay [10] and in assay [12] was inactive. Further, the outcome in assay [14] is “inactive”; with CD40, CD40 (gene 958) it was “inactive”; in [15] it was “inactive”.
`O=P(OC(CCl)CCl)(OC(CCl)CCl)OC(CCl)CCl`: the outcome in assay [1], in [2], in [3], in assay [4], in assay [5] and in assay [6] was inactive. Further, the outcome in [7], in assay [8], in assay [9], in assay [10], in assay [11] and in [12] was inactive. The outcome in [13] is “inactive”; in assay [14], “inactive”; with CD40, CD40 (gene 958) it was “inactive”; in [15], “inactive”; in assay [16], “inactive”; in assay [17] it was “inactive”. Moreover, the outcome in assay [18] and in assay [19] was inactive.
Regarding `O=C1OC(=O)C2C3C=CC(C3)C12` (stereo not given), the outcome in [1], in assay [2], in [3], in assay [4], in assay [5] and in assay [6] was inactive. Besides, the outcome in assay [7], in assay [8], in [9], in [10], in assay [11] and in assay [12] was inactive. Also, the outcome is “inactive” in assay [13]; “inactive” in assay [14]; “inactive” in the assay with CD40, CD40 (gene 958); “inactive” in assay [15]; “inactive” in [16]; “inactive” in assay [17]. Besides, the result in assay [18] and in assay [19] was inactive.

By AC50 is commonly meant the concentration at which the activity in the assay is half-maximal.
